# Bioassay records deposited in PubChem by National Center for Advancing Translational Sciences (NCATS).
# ELG1 DNA repair – ELG1-dependent DNA repair inhibition. HEK293T ELG1-luciferase reporter, luminescence, 16 h; DNA damage induced by 5-fluorouridine. Potency, µM (top dose mostly 46.1 µM), without a hit: at the top dose activity change, negative = inhibition, most hits filed as inhibitors. actives 2.3% (n = 330,000); also: % is scaled to controls: 0 for no effect and ±100 for the full control effect; nearly all actives have a fitted effect of over 55% in size
#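 Luminescence from the luciferase reporter, measured 30 min after ONE-Glo reagent at room temperature, was the read-out. Beforehand, 2,000 cells per well were exposed for 16 hr at 37 °C to 5-fluorouridine together with compound or vehicle.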
# KB-V1 cytotox – kills drug-selected multidrug resistant KB-V1 cells. KB-V1 MDR cells viability, CellTiter-Glo, 72 h. Potency, µM (top dose mostly 46.1 µM), most hits filed as cytotoxic. actives 3.4% (n = 400,000). AID 1347076; also: % is scaled to controls: 0 for no effect and ±100 for the full control effect; nearly all actives have a fitted effect of over 60% in size
#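 Following 72 h at 37 degrees C with compound, KB-V1 cell viability was read by CellTiter-Glo luminescence, medium being phenol-red-free DMEM plus 10% FBS; concentration-response parameters came from normalized, curve-fitted qHTS data.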
# SW480 rerep – induces DNA re-replication in SW480 colon adenocarcinoma cells; SW480 DNA re-replication, Hoechst DNA content imaging, 48 h; Potency, µM (doses to about 46.1 µM), without a hit: at the highest dose re-replication activation, actives largely listed as activators; actives 1.8% (n = 340,000); also: % of control where 0% means no effect; nearly all actives have a fitted effect of over 55% in size
#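 Per well, 250 cells were exposed to pinned compound for 48 hr. Nuclear DNA was visualised with Hoechst (40 min, 37 C) and total object intensity recorded by fluorescence scanning.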
# KB-3-1 cytotox – KB-3-1 parental cell cytotoxicity | Potency, µM (highest dose often 46.1 µM), usual class: cytotoxic | KB-3-1 viability, CellTiter-Glo ATP luminescence, 72 h | actives 1.4% (n = 400,000); also: % is scaled to controls: 0 for no effect and ±100 for the full control effect; nearly all actives have a fitted effect of over 60% in size
#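 72 h, 37 °C compound treatment of KB-3-1 parental cells; CellTiter-Glo added, 10 min, luminescence read. Data corrected against DMSO-only plates and normalized before curve fitting.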
# MCF10A rereplic – induces DNA re-replication in MCF 10a normal breast cells; Potency, µM (top dose mostly 46.1 µM), for the others: top-dose activity, positive = re-replication, most hits filed as activators; AID 624296; MCF 10A DNA re-replication, Hoechst nuclear intensity, 48 h; actives 2.9% (n = 350,000); also: % of control where 0% means no effect; nearly all actives have a fitted effect of over 50% in size
# * = called active by the depositor; i = inactive; ? = inconclusive; . = no result given. Sampled rows, rich in hits. Any-hit rate of the full collection: about 8.2%. Calls follow the shape of the dose curve; as a rule, active = well fitted curve in the direction sought with a large enough effect; inconclusive = small, poorly fitted or top-dose-only effect, or another doubt; inactive = no such curve, though single readings can be large; an effect the other way counts as inactive or inconclusive. Potency is read from the fitted curve at half-maximal effect.
SMILES,ELG1 DNA repair,KB-V1 cytotox,SW480 rerep,KB-3-1 cytotox,MCF10A rereplic
N=c1c(C(=O)NCc2ccc(F)cc2)cc2c(=O)n3ccccc3nc2n1CC1CCCO1 (centres undefined),-1%,i,2.9µM*,i,?
O=C(Cn1cc(S(=O)(=O)Cc2ccccc2)c2ccccc21)Nc1ccccc1,0%,18µM*,-2%,i,22%
C[C@H](CO)N1C[C@H](C)[C@@H](CN(C)CC2CC2)OCc2cnnn2CCCC1=O,.,i,.,i,.
Cc1ccc(S(=O)(=O)N2CCC3(CC2)OCCO3)cc1,-6%,i,-1%,i,4%
COc1ccc(/C=C(\NC(=O)c2ccccc2)C(=O)NCc2ccco2)cc1OC,10%,i,?,i,13%
CCN(CC)CCNC(=O)c1ccc(NC(=O)C2CCN(c3ncnc4sc(C)c(C)c34)CC2)cc1,?,i,21µM*,i,?
O=C1C(=Cc2cn(-c3ccccc3)nc2-c2ccc(OCc3ccc(Cl)cc3)cc2)SC(=S)N1CCS(=O)(=O)O,.,?,.,8.2µM*,.
OCCNc1ncnc2c1nnn2Cc1ccccc1Cl,.,i,.,i,.
CCOC(=O)C1CCCN(C(=O)c2cc(-c3ccc(C)cc3)on2)C1 (centres undefined),?,i,-6%,i,2%
COc1ccc(N2C(=O)c3ccc(C(=O)Nc4cc(OC)ccc4OC)cc3C2=O)cc1,-6%,i,-16%,i,8%
COC(=O)COc1cccc2c(=O)n(CC(=O)NCc3ccc(F)cc3)ccc12,?,?,5.8µM*,1.5µM*,10µM*
CCCCC(CCc1ccccn1)C(=O)c1ccccc1 (centres undefined),.,16µM*,-3%,i,?
CN1CCc2c(sc3nc(SCC(N)=O)n(-c4ccc(Cl)cc4)c(=O)c23)C1,?,i,?,i,16µM*
O=S(c1ccc2ccccc2c1)c1cnns1 (centres undefined),2%,?,?,i,13µM*
CC1=NNC(=O)/C1=C\c1cn(-c2ccccc2)nc1-c1ccc(F)cc1,?,?,?,i,4.6µM*
Cc1ccc(S(=O)(=O)NC(=O)C2(C)CCN2C(=O)CC2CCCC2)cc1 (centres undefined),.,i,.,i,.
COc1ccccc1-c1nnc(C2CCN(C(=O)c3cccc(Cl)c3)CC2)o1,.,?,.,i,.
Cc1ccc(NC(=S)c2ccncc2)c(C)c1,5%,?,?,i,?
COc1cc(-c2ccno2)ccc1S(=O)(=O)N1CCN(c2ccccc2)CC1,.,i,.,i,.
COc1cc(OC)c(NC(=O)CN(C)S(=O)(=O)c2ccc(-c3ccc(=O)[nH]n3)s2)cc1Cl,6.5µM*,i,3%,i,-1%
CS(=O)(=O)N1CCCCC1c1cc(C(=O)NCc2ccc(Cl)c(Cl)c2)no1 (centres undefined),.,i,.,i,.
CCCCn1c(N)c(N(CCOC)C(=O)CCc2ccc(OC)cc2)c(=O)[nH]c1=O,11%,i,-2%,i,0%
Cc1ccn2c(Nc3ccccc3)c(-c3ccccn3)nc2c1,?,?,?,?,16µM*
Cc1c(CN(C)C)c2c(n1C)C(=O)c1ccc(Br)cc1-2,-28%,i,?,i,27%
O=C(Nc1ccccc1)c1cc(N2CCOCC2)nc2ccccc12,?,i,?,i,-1%
SMILES,ELG1 DNA repair,KB-V1 cytotox,SW480 rerep,KB-3-1 cytotox,MCF10A rereplic
Cc1ccc(C2=NN(C(=O)CSc3nccn3C)C(c3ccco3)C2)cc1 (centres undefined),?,9.2µM*,12µM*,?,?
Cc1ccc2nsnc2c1NC(=O)c1ccc(-c2cc(Cl)ccc2Cl)o1,?,?,13µM*,?,18%
O=C(c1ccco1)N1CCC(n2nnc3ccccc32)CC1,1%,13µM*,-4%,i,6%
CC(OC(=O)c1cc2sccc2n1C)C(=O)NCCc1ccccc1 (centres undefined),?,13µM*,?,i,?
CCOC(=O)c1c(C)n(C)c2ccc(OCC(O)Cn3nc(C)cc3C)cc12 (centres undefined),21µM*,i,-2%,i,4%
COc1ccc(S(=O)(=O)Oc2ccccc2C(=S)N2CCOCC2)cc1,2%,.,.,.,.
Cc1ccc(-c2csc(N(C)C(=O)c3c(C)nn(-c4ccccc4)c3Cl)n2)cc1,?,?,-5%,i,5.8µM*
Cc1oc(-c2ccc(C(=O)Nc3ccccc3F)cc2)nc1COc1ccccc1,.,i,.,i,.
COc1ccc(CCNC(=O)c2ccc([N+](=O)[O-])cc2Cl)cc1OC,.,i,-4%,i,1%
COc1cc(/C=C(/C(=O)c2cccs2)c2nc3ccccc3[nH]2)cc(OC)c1O,?,21µM*,23µM*,3.7µM*,16µM*
O=c1oc(-c2cccs2)nc2sc3c(c12)CCCC3,?,i,?,i,18µM*
C=CCN(CC=C)Cc1c(O)ccc2c(=O)c(-c3ccccc3)coc12,-18%,i,?,i,21µM*
CC(=O)Nc1ccc(Cl)c(C(N)=O)c1,-1%,i,-7%,i,-8%
CCc1ccc(-c2nc3c(c(SCc4ccccc4)n2)Cc2c(CO)cnc(C)c2O3)cc1,.,i,.,i,.
CCCCCCCCC(c1nc2ccccc2[nH]1)N1CCN=C(c2ccccc2)C1=O (centres undefined),.,i,.,i,.
NC(=O)c1nsc(C(=O)N(c2ccccc2F)C(C(=O)NCc2ccc(F)cc2)c2ccc(O)cc2)c1N (centres undefined),?,i,?,?,23µM*
COc1ccc(N(C(=O)COc2ccccc2OC)S(=O)(=O)c2ccc(Cl)cc2)cc1,.,i,.,i,.
Cc1cc(N2C(=O)C(O)=C(C(=O)c3cc4ccccc4o3)C2c2cccc(Cl)c2)no1 (centres undefined),2%,i,?,i,?
CCn1ncc(Br)c1C(=O)Nc1ccc(F)cc1F,10%,?,21µM*,i,16µM*
CCC(c1nnnn1-c1ccc2c(c1)OCCO2)N1CCN(c2ccc(F)cc2)CC1 (centres undefined),.,10µM*,.,?,.
O=S(=O)(c1ccc2nc(Cc3cccc(C(F)(F)F)c3)[nH]c2c1)N1CCOCC1,1%,i,?,i,2.9µM*
COc1ccc(NC(=O)CN(C)C(=O)c2cccc(S(=O)(=O)N3CCCc4ccccc43)c2)cc1,-21%,i,10%,i,0%
COCCCn1c(=N)c(C(=O)NCc2ccco2)cc2c(=O)n3cccc(C)c3nc21,.,?,.,i,.
